# Reference: the supplement of paper PMC4723716
# ± gives the uncertainty stated by the source. Over roughly 9,900 compounds, “viability index relative to DMSO control” has its median near 1; the lowest 2% begin near 0.85. Only a selection was taken, and the lowest values are over-represented in it overall.
# System: Plasmodium falciparum NF54 stage V gametocytes
# Assay: viability index relative to DMSO control (fraction); higher = less gametocyte killing
# Conditions: 2.5 µM, incubation time: 72 h
# In short: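 P. falciparum NF54 stage V gametocytes in serum-free screening medium (0.75% gametocytemia, 1.25% hematocrit, 10 µl) were incubated with compound at 2.5 µM in 1,536-well plates for 72 hr at 37°C under low oxygen. Then 3 µl of 2.5 µM MitoTracker Red CMXRos plus 0.13% saponin was added for one to two hours. One field per well was imaged, 20–70 µm2 red particles were counted, and the viability index was the count divided by the plate mean of DMSO wells.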
# [1] = library set: Broad Institute DOS
Structure (SMILES),viability index [1],viability index (library set: Broad Institute Blood Stage)
C[C@@H]1CN([C@@H](C)CO)C(=O)c2cccc(NC(=O)c3ccc(-c4nccs4)cc3)c2O[C@@H]1CN(C)C(=O)Nc1ccc(C(F)(F)F)cc1,0.556 ± 0.084,
COc1ccc(S(=O)(=O)Nc2ccc3c(c2)C(=O)N([C@H](C)CO)C[C@@H](C)[C@@H](CN(C)S(=O)(=O)c2ccc(Cl)cc2)OCCCC[C@@H](C)O3)cc1,0.533 ± 0.11,
O=C(C[C@@H]1CC[C@H]2NC[C@@H](O)COC[C@@H]2O1)Nc1ccc(-c2ccccc2)cc1,0.826 ± 0.077,
C[C@@H]1CN([C@@H](C)CO)C(=O)c2cccc(NC(=O)C3CCOCC3)c2O[C@@H]1CN(C)C(=O)Nc1cccc2ccccc12,0.974 ± 0.06,
COc1ccccc1NC(=O)N1C[C@@H](O)COC[C@H]2O[C@H](CC(=O)N3CCC(Cc4ccccc4)CC3)CC[C@@H]21,1 ± 0.15,
N#C[C@@H]1[C@H](c2ccccc2-c2cccc(F)c2)[C@@H](CO)N1C(=O)c1cccnc1,1.09 ± 0.063,
COc1ccc(S(=O)(=O)Nc2ccc3c(c2)C(=O)N([C@@H](C)CO)C[C@@H](C)[C@@H](CN(C)S(=O)(=O)c2ccc(Cl)cc2)OCCCC[C@@H](C)O3)cc1,0.77 ± 0.046,
CO[C@@H]1CN(C)C(=O)c2cc(NC(=O)Nc3cc(F)ccc3F)ccc2OC[C@@H](C)NC[C@H]1C,1.105 ± 0.0072,
COc1ccc(S(=O)(=O)Nc2ccc3c(c2)C(=O)N([C@@H](C)CO)C[C@@H](C)[C@@H](CN(C)S(=O)(=O)c2ccc(Cl)cc2)OCCCC[C@H](C)O3)cc1,0.911 ± 0.031,
C[C@@H]1CN([C@@H](C)CO)C(=O)c2cccc(NC(=O)c3ccc(-c4nccs4)cc3)c2O[C@@H]1CN(C)C(=O)Nc1cccc2ccccc12,,0.784 ± 0.023
COc1ccc(S(=O)(=O)Nc2ccc3c(c2)C(=O)N([C@H](C)CO)C[C@H](C)[C@@H](CN(C)S(=O)(=O)c2ccc(Cl)cc2)OCCCC[C@@H](C)O3)cc1,1.02 ± 0.05,
COc1ccc(S(=O)(=O)Nc2ccc3c(c2)C(=O)N([C@H](C)CO)C[C@@H](C)[C@H](CN(C)S(=O)(=O)c2ccc(Cl)cc2)OCCCC[C@@H](C)O3)cc1,0.887 ± 0.072,
COCC(=O)N1C[C@@H](C)[C@H](OC)CN(C)C(=O)c2ccc(NC(=O)Nc3cccc(F)c3)cc2OC[C@@H]1C,1.032 ± 0.0043,
CCN(C[C@H]1N[C@H](CO)[C@@H]1c1ccccc1)C(=O)c1ccncc1,1 ± 0.019,
O=C(C[C@@H]1CC[C@@H]2NC[C@@H](O)COC[C@H]2O1)Nc1ccc(-c2ccccc2)cc1,1.06 ± 0.024,
Cc1noc(C)c1S(=O)(=O)N(C)C[C@@H]1Oc2c(NC(=O)c3ccc(-c4nccs4)cc3)cccc2C(=O)N([C@@H](C)CO)C[C@@H]1C,0.955 ± 0.036,
Cc1cccc(S(=O)(=O)N2C[C@H]3[C@@H](c4ccccc42)[C@H](CO)N3Cc2ccc3c(c2)OCO3)c1,1.01 ± 0.012,
N#C[C@H]1[C@@H](c2ccccc2-c2ccc(F)cc2)[C@@H](CO)N1C(=O)Cc1cccnc1,1.15 ± 0.046,
CCCC(=O)Nc1ccc2c(c1)OC[C@H](C)N(CC1CCOCC1)C[C@@H](C)[C@H](OC)CN(C)C2=O,1.02 ± 0.039,
COc1ccc(S(=O)(=O)Nc2ccc3c(c2)C(=O)N([C@@H](C)CO)C[C@H](C)[C@H](CN(C)Cc2ccc(C(F)(F)F)cc2)OCCCC[C@@H](C)O3)cc1,1.05 ± 0.2,
O=C(C[C@H]1CC[C@@H]2NC[C@H](O)COC[C@H]2O1)Nc1ccc(-c2ccccc2)cc1,1.0439 ± 3.9e-05,
COc1ccc(S(=O)(=O)Nc2ccc3c(c2)C(=O)N([C@H](C)CO)C[C@H](C)[C@@H](CN(C)S(=O)(=O)c2ccc(Cl)cc2)OCCCC[C@H](C)O3)cc1,0.886 ± 0.03,

Structure (SMILES),viability index [1],viability index (library set: Broad Institute Blood Stage)
O=C(c1cccc(F)c1)N1CC2(C1)[C@H](c1ccccc1)[C@@H](CO)N2Cc1ccccn1,1.13 ± 0.11,
COc1ccc(S(=O)(=O)Nc2ccc3c(c2)C(=O)N([C@@H](C)CO)C[C@@H](C)[C@H](CN(C)S(=O)(=O)c2ccc(Cl)cc2)OCCCC[C@H](C)O3)cc1,0.9073 ± 0.0032,
Cc1noc(C)c1S(=O)(=O)N(C)C[C@@H]1Oc2c(NC(=O)c3ccc(-c4nccs4)cc3)cccc2C(=O)N([C@H](C)CO)C[C@@H]1C,0.978 ± 0.068,
Cc1noc(C)c1S(=O)(=O)N(C)C[C@@H]1Oc2c(NC(=O)c3ccc(-c4nccs4)cc3)cccc2C(=O)N([C@@H](C)CO)C[C@H]1C,0.828 ± 0.018,
O=C(C1CCOCC1)N1CC(=O)N2[C@H](CO)[C@H](c3ccc(/C=C/c4ccccc4)cc3)[C@@H]2C1,0.99 ± 0.011,
C[C@@H]1CN([C@@H](C)CO)C(=O)c2cccc(NC(=O)c3ccc(-c4nccs4)cc3)c2O[C@H]1CN(C)C(=O)Nc1ccc(C(F)(F)F)cc1,1.011 ± 0.0069,
COc1ccc(S(=O)(=O)Nc2ccc3c(c2)C(=O)N([C@@H](C)CO)C[C@H](C)[C@H](CN(C)S(=O)(=O)c2ccc(Cl)cc2)OCCCC[C@@H](C)O3)cc1,0.953 ± 0.064,
C[C@@H]1CN([C@H](C)CO)C(=O)c2cccc(NC(=O)c3ccc(-c4nccs4)cc3)c2O[C@H]1CN(C)C(=O)Nc1ccc(C(F)(F)F)cc1,0.97 ± 0.025,
Cc1noc(C)c1NC(=O)N(C)C[C@H]1Oc2ccc(NC(=O)Cc3cn(C)c4ccccc34)cc2CC(=O)N([C@H](C)CO)C[C@@H]1C,1.04 ± 0.045,
C[C@@H]1CCn2cc(nn2)COC[C@H](C)NC1=O,1.06 ± 0.018,
COc1ccc(S(=O)(=O)Nc2ccc3c(c2)C(=O)N([C@@H](C)CO)C[C@H](C)[C@@H](CN(C)Cc2ccc(C(F)(F)F)cc2)OCCCC[C@@H](C)O3)cc1,0.829 ± 0.0097,
C[C@@H]1CN([C@@H](C)CO)C(=O)CCCn2nncc2CO[C@H]1CN(C)S(=O)(=O)c1ccc(Oc2ccccc2)nc1,1 ± 0.074,
CC(=O)N1[C@H](CO)[C@@H](c2ccccc2)C12CN(Cc1ccc(Cl)cc1)C2,1.06 ± 0.056,
COc1ccc(S(=O)(=O)Nc2ccc3c(c2)C(=O)N([C@@H](C)CO)C[C@@H](C)[C@@H](CN(C)Cc2ccc(C(F)(F)F)cc2)OCCCC[C@H](C)O3)cc1,0.994 ± 0.023,
C[C@@H]1CN([C@@H](C)CO)C(=O)c2cccc(NC(=O)C3CCOCC3)c2O[C@H]1CN(C)C(=O)Nc1cccc2ccccc12,0.966 ± 0.063,
C[C@H]1CCCCO[C@H](CN(C)C(=O)Nc2cccc3ccccc23)[C@@H](C)CN([C@@H](C)CO)C(=O)c2cc(NC(=O)CCC(F)(F)F)ccc2O1,0.993 ± 0.057,
C[C@H](CO)N1C[C@H](C)[C@H](CN(C)C(=O)Nc2ccc(C(F)(F)F)cc2)Oc2c(NC(=O)c3ccc(-c4nccs4)cc3)cccc2C1=O,1.04 ± 0.021,
C[C@H](CO)N1C[C@H](C)[C@@H](CN(C)C(=O)Nc2ccc(C(F)(F)F)cc2)Oc2c(NC(=O)c3ccc(-c4nccs4)cc3)cccc2C1=O,0.953 ± 0.018,
COc1ccc(S(=O)(=O)Nc2ccc3c(c2)C(=O)N([C@H](C)CO)C[C@@H](C)[C@H](CN(C)S(=O)(=O)c2ccc(Cl)cc2)OCCCC[C@H](C)O3)cc1,0.823 ± 0.033,
C[C@H](CO)N1C[C@H](C)[C@H](CN(C)C(=O)Nc2cccc3ccccc23)Oc2ncccc2C1=O,0.826 ± 0.021,
C/C=C/c1ccc([C@H]2[C@H]3CNC[C@@H]2N3S(=O)(=O)Cc2ccccc2)cc1,1.06 ± 0.047,
COCC(=O)N1[C@H](C#N)[C@H](c2ccccc2-c2cccc(C)c2)[C@H]1CO,1.15 ± 0.053,
